This note sets out measurements from PubChem BioAssay (NCATS).

Experiment in all cases: Primary qHTS to identify gynecologic anti-cancer compounds using libraries of approved drugs and bioactive compounds (AID 1345084); further: nearly all actives have a fitted effect of over 55% in size
In one assay the test system is Hek293T. Conditions: Gynecologic cancer cell panel viability, ATPlite luminescence, 48 h, control line for the selectivity index; series mostly up to 57.5 µM. An outline of the steps:
(§1)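 ATP-based viability (ATPlite), 1,000 cells/well, 16 h pre-incubation, 48 h compound at 37 C, 5% CO2, 15 min RT before read.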

A further assay concerns JEG-3. Conditions: Gynecologic cancer cell panel viability, ATPlite luminescence, 48 h; series mostly up to 57.5 µM. An outline of the steps: as §1
A further assay concerns OV90. The conditions noted are these: Gynecologic cancer cell panel viability, ATPlite luminescence, 48 h; series mostly up to 57.5 µM. In short, it runs like this:
as §1

A further assay has as its system PA-1. Conditions: Gynecologic cancer cell panel viability, ATPlite luminescence, 48 h; series mostly up to 57.5 µM. In short, it runs like this: as §1
In the next assay the test system is SKOV3. Conditions: Gynecologic cancer cell panel viability, ATPlite luminescence, 48 h; series mostly up to 57.5 µM. An outline of the steps:
as §1

The subject of another assay is Tov-21-G. Conditions: Gynecologic cancer cell panel viability, ATPlite luminescence, 48 h; series mostly up to 57.5 µM. In short, it runs like this: as §1
For a further assay, the system named is Es-2. Conditions: Gynecologic cancer cell panel viability, ATPlite luminescence, 48 h; series mostly up to 57.5 µM. An outline of the steps:
as §1

For a further assay, the system named is HeLa. The conditions noted are these: Gynecologic cancer cell panel viability, ATPlite luminescence, 48 h; series mostly up to 57.5 µM. An outline of the steps: as §1
The next assay concerns Tov112D. Conditions: Gynecologic cancer cell panel viability, ATPlite luminescence, 48 h; series mostly up to 57.5 µM. An outline of the steps:
as §1

Records with an inconclusive call do not appear. Activity calls are given as the source filed them. The call rests on the fitted dose curve; in most records, active means well fitted cell-killing curve with a large enough effect; inconclusive means small, poorly fitted or top-dose-only effect, or effect the other way; inactive means flat fitted curve, though single readings scatter.
Potency means the concentration at half of the fitted maximal effect.

Regarding `CNC(=O)c1cccc(-c2ccc3c(N4CCOC[C@@H]4C)nc(N4CCOC[C@@H]4C)nc3n2)c1`, the Potency is 1.41 µM (active) in the assay with Hek293T; 1.26 µM (active) in the assay on OV90; 1.58 µM (active) with PA-1; 1.58 µM (active) with SKOV3; 1.41 µM (active) in the assay on Tov-21-G. For the same compound, in the assay with JEG-3, the Potency entry was “inactive”.

Consider `O=C(CSc1nc2c(c(=O)n1-c1ccccc1)SCC2)Nc1ccc(-c2ccccc2)cn1`, for which the Potency in the assay with Es-2 was 0.224 µM (active); in the assay on HeLa, 0.158 µM (active); in the assay on OV90, 1.26 µM (active); in the assay on Tov-21-G, 0.316 µM (active); in the assay on Tov112D, 0.158 µM (active).

Consider `O=C(Nc1ccc(S(=O)(=O)C(F)(F)F)cc1)C1=CCN(c2ncccc2C(F)(F)F)CC1`, for which the Potency result in the assay on JEG-3 and with Tov-21-G was “inactive” each time.

As to `NC(=O)Nc1cc(-c2cccc(F)c2)sc1C(=O)NC1CCCNC1` (stereo unspecified), the Potency in the assay on Hek293T was 0.447 µM (active); in the assay with OV90, 5.62 µM (active).

As to `C[C@@H]1C[C@@H]2O[C@H]2/C=C\C=C\C(=O)Cc2c(Cl)c(O)cc(O)c2C(=O)O1`, the Potency result in the assay with HeLa, with JEG-3 and in the assay on Tov112D was “inactive” in each case. Also, in the assay on PA-1, the Potency was 10 µM (active).

As to `CC(C)(C#N)c1ccc(N2C(=O)OCc3cnc4ccc(-c5cnc6ccccc6c5)cc4c32)cc1`, the Potency was 12.6 µM (active) in the assay with Hek293T, 12.6 µM (active) with PA-1, 2.82 µM (active) in the assay on SKOV3 and 10 µM (active) in the assay with Tov-21-G. Moreover, the Potency result with JEG-3 was “inactive”.

With `COC(=O)C1(C)c2[nH]c3ccccc3c2CCN1C(=O)CCl` (stereo unspecified), the Potency entry in the assay with OV90 was “inactive”. Further, in the assay on Tov-21-G, the Potency was 22.4 µM (active).

On to `C=CC(=O)Nc1cccc(Nc2nc(Nc3ccc(N4CCN(C(C)=O)CC4)cc3OC)ncc2C(F)(F)F)c1`, for which the Potency entry in the assay on Es-2 is “inactive”. In the assay with OV90, the Potency is 15.8 µM (active).

Take `C/C=C/c1ccc(O[C@@H]2O[C@H](CO)[C@@H](O)[C@H](O)[C@H]2O)c(OC)c1`: the Potency entry with OV90 and in the assay on Tov112D was “inactive” in each case.

For `Nc1nccn2c(C3CCC(C(=O)O)CC3)nc(-c3cc4cccc(Cl)c4[nH]3)c12` (stereo unspecified), the Potency in the assay on Es-2 was 28.2 µM (active); in the assay with OV90, 10 µM (active); with PA-1, 7.94 µM (active); in the assay on SKOV3, 3.16 µM (active); with Tov-21-G it was 4.47 µM (active).

In the case of `CCC1C(=O)N(C)c2cnc(Nc3ccc(C(=O)NC4CCC(N5CCN(CC6CC6)CC5)CC4)cc3OC)nc2N1C(C)C` (stereo unspecified), in the assay with PA-1, the Potency was 0.316 µM (active).
